Measurements from PubChem BioAssay (NCATS).
Results filed as inconclusive are left out. Activity calls are given as the source filed them. Calls follow the shape of the dose curve; as a rule, active = well fitted inhibition curve with a large enough effect; inconclusive = small, poorly fitted or top-dose-only effect; inactive = flat fitted curve, though single readings scatter.

Columns and labels:
Test in all cases: qHTS profiling for inhibitors of Plasmodium falciparum proliferation (AID 504749); also: nearly all actives have a fitted effect of over 60% in size
Conditions in all cases: P. falciparum in erythrocytes, SYBR Green DNA, 72 h; series mostly up to 28.7 µM
[1] = tested on: DIV14
How it was run: (§1)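 SYBR Green fluorescence (ex 485 nm, em 535 nm) reports parasite DNA after 72 h compound exposure of infected red cells at 0.3% parasitemia, 2.5% hematocrit; signal normalized to 0.29 uM artemisinin and vehicle wells.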

[2] = tested on: DIV17
How it was run: as §1

[3] = tested on: DIV30
How it was run: as §1

[4] = tested on: Dd2
How it was run: as §1

[5] = tested on: ECU
How it was run: as §1

[6] = tested on: FAB9
How it was run: as §1

[7] = tested on: GB4
How it was run: as §1

[8] = tested on: HB3
How it was run: as §1

[9] = tested on: ICS
How it was run: as §1

[10] = tested on: JCK
How it was run: as §1

[11] = tested on: N140
How it was run: as §1

[12] = tested on: P93_24
How it was run: as §1

[13] = tested on: P94_40
How it was run: as §1

[14] = tested on: PAD
How it was run: as §1

[15] = tested on: PC15
How it was run: as §1

[16] = tested on: PC26
How it was run: as §1

[17] = tested on: PC49
How it was run: as §1

[18] = tested on: SC27B
How it was run: as §1

[19] = tested on: TAB109
How it was run: as §1

[20] = tested on: TAB113
How it was run: as §1

Measured: Potency

N[C@@H](CSCCCO)C(=O)O
inactive: all assays above

Nc1ccc(S(=O)(=O)Nc2ccccc2)cc1
inactive: all assays above

CCCCN(CCCC)CCCOC(=O)c1ccc(N)cc1
inactive: all assays above

O=c1cc[nH]c(=S)[nH]1
inactive: all assays above

[O-][n+]1cccc(CO)c1
inactive: all assays above

CC1=C(/C=C/C(C)=C/C=C/C(C)=C/C(=O)O)C(C)(C)CCC1
inactive: all assays above

Nc1ccc(S(=O)(=O)Nc2nccs2)cc1
inactive: all assays above

NCC(=O)CCC(=O)O
inactive: all assays above

CCC(=O)c1ccc(O)cc1
inactive: all assays above

Nc1ccc(S(=O)(=O)NC(=O)c2ccccc2)cc1
inactive: all assays above

CCOC(=O)[C@H](CCc1ccccc1)N[C@@H](C)C(=O)N1C(=O)N(C)C[C@H]1C(=O)O
inactive: all assays above

CC(O)CN(CCN(CC(C)O)CC(C)O)CC(C)O (stereo not given)
inactive: all assays above

O=C(O)c1ccccc1O
inactive: all assays above

CC(=O)CCC(=O)O
inactive: all assays above
